PubChem BioAssay AID602393 (Broad Institute, 2012)
Among all 350,000 compounds or so, about 7,000 (2%) were called active. This is one part of a sample in which actives are shown more often than they occur. No stated cut-off is given here; in the data, active means activation above about 40%; inconclusive means no clear call, values can overlap the other calls; inactive means below that.

Assay: Bmi1 luciferase reporter increase in mESCs, primary screen, esBAF inhibitor project, mouse ES cells, Bmi1 luciferase knock-in, single point (AID 602393);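 further: 0% = median of the plate's neutral control wells and 100% = double that signal; a rise in the Bmi1 reporter signal indicates esBAF inhibition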
Details: 24 h, at 12.5 µM, stronger effect = higher value

Compound | reporter increase
CC(C)(C)c1ccc(OC(=O)N2CCCCC2)cc1 | 91.1% (active)
COC(=O)[C@H]1[C@H](CO)[C@H]2Cn3c(cccc3=O)[C@H]2N1CC1CC1 | 0.469% (inactive)
CN(C)C(=O)Oc1ccc2c(c1)O/C(=C\c1ccccc1)C2=O | 46.6% (active)
O=P(OC1=CCCCC1)(c1ccccc1)c1ccccc1 | -0.107% (inactive)
O=C(O)[C@H]1[C@H](CO)[C@H]2Cn3c(ccc(-c4ccccc4F)c3=O)[C@@H]1N2C(=O)c1cccnc1 | -1.7% (inactive)
CSCCC(c1nnnn1C(C)(C)C)N1CCC(n2c(=O)[nH]c3ccccc32)CC1 (stereo not given) | -9.76% (inactive)
Cc1cc(C)c2c(c1)NP(=S)(c1ccccc1)N2 (stereo not given) | 7.37% (inactive)
CN(C)C(=O)Oc1ccc(NC(=O)N2CCOCC2)cc1 | -0.475% (inactive)
N#Cc1cccc(-c2ccc([C@H]3[C@@H](CO)N4CCCCN(C(=O)Cc5cccnc5)C[C@@H]34)cc2)c1 | 0.128% (inactive)
COc1ccc2c(c1)NP(=S)(c1ccccc1)N2 (stereo not given) | 43.7% (active)
S=C(NCCc1ccccc1)N1Cc2cc(N3CCOCC3)ccc2-n2nncc2C1 | 0.039% (inactive)
C[C@H](CO)N1C[C@H](C)[C@H](CN(C)C(=O)Oc2ccc3ccccc3c2)OCc2cnnn2CCCC1=O | 2.57% (inactive)
O=C(NC1CCCCC1)N1Cc2cc(N3CCCCC3)ccc2-n2nncc2C1 | 5.49% (inactive)
CN1CCN(C(=O)COc2ccc(C(C)(C)C)cc2Br)CC1 | 1.71% (inactive)
COC(=O)C1=C(c2ccc(OCc3ccccc3)cc2)C[C@@H]2CC[C@H]1N2C(=O)NCc1cccc(F)c1 | 3.43% (inactive)
